PMP22 txn prim – PMP22 gene transcription modulation. hit rate 2% among 43,000. S16 Pmp22-F2sN Schwann cells, FLuc/NLuc coincidence luminescence, 24 h. Potency, µM (series often up to 57.5 µM), for the others: at the top dose activity change, negative = inhibition, hits mostly inhibitors; active = clear falling dose curves in both reporters; inconclusive = both reporters move, but less clearly or upward; inactive = either reporter flat; the % is the NLuc reporter signal; also: potency is read from the fitted curve at half-maximal effect; % is scaled to controls: 0 for no effect and ±100 for the full control effect
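qHTS, 1536-well. Cells seeded, compounds added by pin tool, 24 h 37C. Nano-Glo reagent 1 (lysis/FLuc), 10 min RT, read; Stop&Glo, 10 min RT, read NLuc.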
SKOV3 invasion – blocks SKOV3ip1 adhesion and invasion in omental model | SKOV3ip1-GFP adhesion/invasion on 3D omental model, fluorescence | Potency, µM (titrated, usually from 45.8 µM), inactives show top-dose activity change, negative = inhibition, hits mostly inhibitors | hit rate 0.1% among 46,000;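 also: potency is read from the fitted curve at half-maximal effect; plate controls were DMSO wells for no effect and tomatine positive control wells for full effect; nearly all actives have a fitted effect of over 65% in size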
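Adhesion/invasion was scored as fixed GFP-labeled SKOV3ip1 cell counts (488/509 nm), normalized to DMSO and tomatine controls. Cancer cells in serum-free medium, with four compound doses (0.36-46 umol/L), sat 2 hr at RT then 16 hr at 37 C on a 48 hr fibroblast/mesothelial/ECM culture.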
S16 viability – cytotoxicity in S16 Pmp22-F2sN Schwann cells; S16 Pmp22-F2sN Schwann cells (luciferase reporters placed in the Pmp22 gene) viability, CellTiter-Glo, 24 h; hit rate 0.48% among 43,000; Potency, µM (doses to about 57.5 µM), for inactives: at the top dose activity change, negative = cytotoxicity, actives largely listed as cytotoxic; also: potency is read from the fitted curve at half-maximal effect; % is scaled to controls: 0 for no effect and ±100 for the full control effect; nearly all actives have a fitted effect of over 65% in size
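Luminescence from CellTiter-Glo, read by CCD camera after a 15 min room-temperature incubation, served as the viability signal. Reporter Schwann cells (S16 Pmp22-F2sN) had been treated with pin-transferred compounds for 24 h at 37C.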
pS6 MEF inh – mTORC1 pathway inhibition measured by phospho-rpS6 | Tsc2-/- p53-/- MEF, phospho-rpS6 immunofluorescence/PI, 24 h | Potency, µM (doses to about 38.3 µM), without a hit: at the top dose activity change, negative = inhibition, hits mostly inhibitors | hit rate 0.78% among 44,000;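 also: potency is read from the fitted curve at half-maximal effect; plate controls were DMSO for no effect and rapamycin for full effect; nearly all actives have a fitted effect of over 50% in size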
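Immunofluorescence of rpS6 phosphorylation in Tsc2-/-, p53-/- MEFs after 24 h compound exposure, normalized to propidium iodide signal. Activity is expressed as % positive cells, thresholded with 7.5 nM rapamycin.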
GALC G270D up – enhancers of human galactocerebrosidase G270D mutant activity in cells; P54803; 145M-Twi-hGALC-G270D cells (Twitcher mouse brain line with human GALC G270D), HMU-beta-Gal fluorescence, 48 h; Potency, µM (series often up to 57.5 µM), hits mostly activators; hit rate 0.1% among 45,000; AID 1159614; also: potency is read from the fitted curve at half-maximal effect; 0% is about no effect; nearly all actives have a fitted effect of over 65% in size
Target sequence (P54803 whole entry G286D): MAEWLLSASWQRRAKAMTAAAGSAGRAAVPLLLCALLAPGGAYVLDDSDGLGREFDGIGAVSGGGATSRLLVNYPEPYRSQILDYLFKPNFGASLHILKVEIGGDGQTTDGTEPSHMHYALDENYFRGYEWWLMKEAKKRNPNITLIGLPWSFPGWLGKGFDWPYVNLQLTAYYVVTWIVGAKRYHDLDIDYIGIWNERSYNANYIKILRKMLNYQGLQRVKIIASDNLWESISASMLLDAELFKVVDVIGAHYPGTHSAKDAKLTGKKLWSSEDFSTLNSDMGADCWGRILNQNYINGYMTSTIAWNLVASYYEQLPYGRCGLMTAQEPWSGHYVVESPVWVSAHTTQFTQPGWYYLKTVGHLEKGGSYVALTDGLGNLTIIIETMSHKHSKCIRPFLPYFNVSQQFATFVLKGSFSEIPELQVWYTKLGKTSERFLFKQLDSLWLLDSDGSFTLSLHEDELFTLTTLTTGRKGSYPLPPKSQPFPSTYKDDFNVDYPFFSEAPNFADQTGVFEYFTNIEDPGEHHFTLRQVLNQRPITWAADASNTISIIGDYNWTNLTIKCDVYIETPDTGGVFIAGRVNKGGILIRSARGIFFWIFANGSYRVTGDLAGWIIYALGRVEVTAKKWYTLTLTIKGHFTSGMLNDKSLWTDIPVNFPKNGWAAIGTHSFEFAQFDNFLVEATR
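Mutant human GALC (G270D), stably expressed in a Twitcher mouse brain cell line lacking endogenous GALC, is measured in live-treated cells via 6-hexadecanoylamino-4-methylumbelliferyl-β-galactoside hydrolysis (0.1 mM final, pH 5.2) with fluorescent detection.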
NLuc sat counter – NanoLuc enzyme inhibition artifact for PMP22 screen; shares compounds with PMP22 txn prim; Secreted NLuc enzyme (filtered S16 cell medium), Nano-Glo luminescence; Potency, µM (doses to about 57.5 µM), for inactives: top-dose activity change, negative = inhibition, usual class: inhibitors; hit rate 4% among 690; AID 1508638; also: potency is read from the fitted curve at half-maximal effect; % is scaled to controls: 0 for no effect and ±100 for the full control effect
NLuc Km ctr – inhibits NanoLuc under Km conditions, PMP22 counter-screen; hit rate 5% among 690; secreted NLuc enzyme, coelenterazine luminescence, Km conditions; shares compounds with PMP22 txn prim; Potency, µM (titrated, usually from 57.5 µM), for inactives: at the highest dose activity change, negative = inhibition, actives largely listed as inhibitors; also: potency is read from the fitted curve at half-maximal effect; % is scaled to controls: 0 for no effect and ±100 for the full control effect
FLuc ctr PMP22 – firefly luciferase enzyme inhibition artifact for PMP22 screen. 690 tested, under 10 active. shares compounds with PMP22 txn prim. purified P. pyralis FLuc, luminescence, 10 min. AID 1508640. Potency, µM (doses to about 57.5 µM), inactives show top-dose activity, negative = inhibition, most hits filed as inhibitors; also: % of control where 0% means no effect
S16 viab conf – S16 Schwann cell cytotoxicity, confirmatory; shares compounds with PMP22 txn prim; S16 Schwann cells viability, CellTiter-Glo ATP luminescence, 24 h; Potency, µM (highest dose often 57.5 µM), for the others: at the top dose activity change, negative = viability loss, actives largely listed as cytotoxic; hit rate 7% among 690; also: potency is read from the fitted curve at half-maximal effect; % is scaled to controls: 0 for no effect and ±100 for the full control effect
PMP22 txn cnf – PMP22 transcription modulation, confirmatory. shares compounds with PMP22 txn prim. hit rate 22% among 690. Potency, µM (series often up to 57.5 µM), inactives show top-dose activity change, negative = inhibition, usual class: inhibitors. S16 Schwann cells Pmp22-F2sN, dual luciferase, 24 h; active = clear falling dose curves in both reporters; inconclusive = both reporters move, but less clearly or upward; inactive = either reporter flat; the % is the FLuc reporter signal; also: potency is read from the fitted curve at half-maximal effect
PMP22 HiBiT cnf – confirmation of modulators of rat PMP22 protein expression; shares compounds with PMP22 txn prim; S16 Schwann cells Pmp22-HiBiT, luminescence, 48 h; Potency, µM (series often up to 27.9 µM), without a hit: at the top dose activity change, negative = inhibition, hits mostly inhibitors; 95 tested, under 10 active; AID 1508647
Active calls of the source: *; i = inactive; ? = inconclusive; . = not tested or not shown. Compounds with a hit are over-represented: about 2.6% of the library has one in this group of screens. Unless noted, calls follow the shape of the dose curve; as a rule, active = well fitted curve in the direction sought with a large enough effect; inconclusive = small, poorly fitted or top-dose-only effect, or another doubt; inactive = no such curve, though single readings can be large; an effect the other way counts as inactive or inconclusive.

SMILES	PMP22 txn prim	SKOV3 invasion	S16 viability	pS6 MEF inh	GALC G270D up	NLuc sat counter	NLuc Km ctr	FLuc ctr PMP22	S16 viab conf	PMP22 txn cnf	others
Cc1ccc(C)c(NC(=O)CSc2c3c(nc4ccc(Cl)cc24)CCCC3)c1	15µM*	3%	1%	2%	i	-20%	-7%	5%	0%	?
Cc1ccc(NC(=O)CCCn2c3ccccc3c(=O)c3cc(C)ccc32)c(Br)c1	?	i	-3%	9%	i	.	.	.	.	.
COc1ccc(C)cc1NS(=O)(=O)c1ccc(-c2cnc(C3CC3)o2)cc1	5.6µM*	i	?	0%	i	-9%	?	-1%	-26%	?	PMP22 HiBiT cnf=?
CCN1C(=O)c2ccccc2S(=O)c2ccc(C(=O)N3CCN(c4cccc(Cl)c4)CC3)cc21 (centres undefined)	18µM*	i	-4%	-5%	i	3.9µM*	3.4µM*	-1%	-5%	?
CC1=C(C(=O)Nc2cc3cn[nH]c3cc2F)C(c2ccc(Cl)cc2F)N=C(c2ccnc(Cl)c2)N1 (centres undefined)	.	17%	.	.	.	.	.	.	.	.
Cc1c(C(=O)OC2CCCCC2)[nH]c2c1C(=O)CC(c1ccccc1)C2 (centres undefined)	13µM*	-6%	3%	-18%	i	-4%	1%	0%	-10%	?
COc1cc(C2NC(=O)c3c(sc4c3CCN(C)C4)N2)cc(OC)c1OC (centres undefined)	?	7%	?	-1%	i	.	.	.	.	.
CC(C)COc1ccccc1C1CC(=O)Nc2cc3c(cc21)OCO3 (centres undefined)	8.4µM*	i	-14%	?	i	?	?	-15%	-23%	?
Cc1ccccc1NC(=O)c1ccc(F)c(S(=O)(=O)N(C)C2CCCCC2)c1	5µM*	-5%	-14%	0%	i	-17%	?	3%	-5%	-27%
CCOc1ccc(-n2nc3ccc(NC(=O)COc4ccccc4)cc3n2)cc1	-4%	10%	-7%	3%	i	.	.	.	.	.
CC(C)c1cc(C(C)C)c(CC(=O)NS(=O)(=O)Oc2c(C(C)C)cccc2C(C)C)c(C(C)C)c1	.	-11%	.	.	.	.	.	.	.	.

Screening data from PubChem.
